Measured values from PubChem BioAssay (Tox21).
Several values for one entry are separate records, joined by “and”; a condition that tells them apart may be missing. Equal entries are not always repeated. Values without a mark were called inactive. Records with an inconclusive call do not appear. Where a call stands in place of a potency, no number is given. Activity calls are given as the source filed them. Unless noted, calls follow the shape of the dose curve; as a rule, active = well fitted curve in the direction sought with a large enough effect in the repeat runs; inconclusive = weak or mixed curves; inactive = no such curve, though single readings can be large; an effect the other way counts as inactive or inconclusive.

Tests used:
[1] = Human pregnane X receptor (PXR) small molecule agonists, qHTS cell viability counter screen (AID 1346977); also: nearly all actives have a fitted effect of over 50% in size; also: potency is read from the fitted curve at half-maximal effect
Method in brief: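 In each well, the PXR reporter HepG2 line was checked for viability: CellTiter-Fluor reagent added 23hr post-dosing, fluorescence read after 1hr incubation at 37C.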

[2] = Caspase-3/7 induction in HepG2 cells by small molecules, qHTS assay (AID 1346978); also: nearly all actives have a fitted effect of over 15% in size; also: potency is read from the fitted curve at half-maximal effect
Method in brief: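 Caspase-3/7 induction was measured by Caspase-Glo 3/7 luminescence (30 min, room temperature) after a 17 hr compound exposure of wild-type HepG2 cells seeded at 2,000 per well and pre-incubated 5 hr.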

[3] = Caspase-3/7 induction in CHO-K1 cells by small molecules, qHTS cell viability counter screen (AID 1346979); also: nearly all actives have a fitted effect of over 35% in size; also: potency is read from the fitted curve at half-maximal effect
Method in brief: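 Following a 5hr settling period, CHO-K1 cells at 1,500 per well received DMSO-dissolved compounds. Cell viability was quantified 16hr later by CellTiter-Fluor fluorescence, measured after 1hr with reagent at 37C.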

[4] = Caspase-3/7 induction in CHO-K1 cells by small molecules, qHTS assay (AID 1346980); also: nearly all actives have a fitted effect of over 15% in size
Method in brief: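 Luminescent Caspase-Glo 3/7 read (30min, room temperature) quantified apoptosis induction. Cells were wild-type CHO-K1, treated with compound for 17hr at 37 C and 5% CO2.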

[5] = Caspase-3/7 induction in HepG2 cells by small molecules, qHTS cell viability counter screen (AID 1346981); also: nearly all actives have a fitted effect of over 30% in size; also: potency is read from the fitted curve at half-maximal effect
Method in brief: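 Fluorescence read-out of live-cell protease activity (CellTiter-Fluor) after 1 hr with reagent. This was measured in the same wells as the caspase-3/7 luminescence, on HepG2 cells exposed to DMSO-dissolved compounds for 16 hr at 37 C.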

[6] = molecular target: Acetylcholinesterase (Homo sapiens) (UniProt P22303); test: Acetylcholinesterase (AChE) small molecule antagonists: colormetric cell-based qHTS assay (AID 1347395; calls by dose curve; also: nearly all actives have a fitted effect of over 30% in size; also: potency is read from the fitted curve at half-maximal effect)
Method in brief: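 After overnight attachment at 37 C, SH-SY5Y cells get 30 min compound exposure; detection cocktail (acetylthiocholine, DTNB) then incubates 90 min at 37 C, and absorbance reflects AChE-generated thiocholine.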

[7] = molecular target: Acetylcholinesterase (Homo sapiens) (UniProt P22303); test: Acetylcholinesterase (AChE) small molecule antagonists: enzyme-based qHTS assay (AID 1347397; calls by dose curve; also: nearly all actives have a fitted effect of over 55% in size); conditions: Potency: AChE enzyme activity inhibition
Method in brief: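 Colorimetric DTNB readout of acetylthiocholine hydrolysis, 10 min at room temperature, after 30 min room-temperature exposure of 50 mU/mL recombinant human enzyme to compound; DMSO vehicle control.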

[8] = molecular target: Acetylcholinesterase (Homo sapiens) (UniProt P22303); test: Acetylcholinesterase (AChE) small molecule antagonists: fluorescence cell-based qHTS assay (AID 1347398; calls by dose curve; also: nearly all actives have a fitted effect of over 50% in size; also: potency is read from the fitted curve at half-maximal effect); conditions: Potency: AChE activity
Method in brief: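 Cellular AChE activity read as thiocholine from acetylthiocholine hydrolysis, detected by Thiolite Green fluorescence at 490/520 nm after 40 min at room temperature. Compounds were pre-incubated 30 min at 37 C on adherent SH-SY5Y cells.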

[9] = molecular target: Acetylcholinesterase (Homo sapiens) (UniProt P22303); test: Acetylcholinesterase (AChE) small molecule antagonists: enzyme-based qHTS assay with human liver microsomes (AID 1347399; calls by dose curve; also: nearly all actives have a fitted effect of over 60% in size); conditions: Potency: qHTS inhibition
Method in brief: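 Recombinant human AChE (50 mU/mL in the enzyme mix) and human liver microsomes (0.25 mg/mL final) were preincubated with compound and NADPH (0.25 mg/mL final) for 30 min at 37 C. Acetylthiocholine/DTNB was then added; thiocholine was read colorimetrically after 10 min at room temperature.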

[10] = molecular target: Cytochrome P450 1A2 (Homo sapiens) (UniProt P05177); test: Cytochrome P450 Family 1 Subfamily A Member 2 (CYP1A2) small molecule antagonists: luciferase reporter qHTS assay (AID 1671199); also: nearly all actives have a fitted effect of over 50% in size; also: potency is read from the fitted curve at half-maximal effect
Method in brief: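 Luminescence readout (relative luminescence units) after luciferin detection reagent, 20 min RT. Preceded by 1 h room-temperature CYP1A2 reaction with NADPH regeneration solution following 10 min compound preincubation with enzyme and proluciferin substrate. Furafylline positive control.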

[11] = molecular target: Voltage-gated inwardly rectifying potassium channel KCNH2 (Homo sapiens) (UniProt Q12809); test: Human Ether-a-go-go-Related Gene (hERG) channel small molecule antagonists: fluorescence cell-based qHTS assay (AID 1671200); also: nearly all actives have a fitted effect of over 50% in size; also: potency is read from the fitted curve at half-maximal effect
Method in brief: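 In this thallium-flux screen, overnight-cultured U2OS cells bearing the channel are dye-loaded in darkness for an hour, rested 10 min at room temperature, and then monitored kinetically at 480/540 nm for two minutes post-stimulus.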

[12] = molecular target: Cytochrome P450 3A4 (Homo sapiens) (UniProt P08684); test: Cytochrome P450 Family 3 Subfamily A Member 4 (CYP3A4) small molecule antagonists: luciferase reporter qHTS assay (AID 1671201); also: nearly all actives have a fitted effect of over 50% in size; also: potency is read from the fitted curve at half-maximal effect
Method in brief: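 CYP3A4 activity was followed with a P450-Glo proluciferin substrate. Test compounds in DMSO were preincubated 10 min; NADPH regeneration then ran 1 h, and light output was read 20 min after detection reagent.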

[13] = molecular target: Nuclear receptor subfamily 1 group I member 2 (Homo sapiens) (UniProt O75469); test: Human pregnane X receptor (PXR) small molecule agonists, qHTS assay (AID 1346982); also: nearly all actives have a fitted effect of over 35% in size; also: potency is read from the fitted curve at half-maximal effect
Method in brief: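 HepG2 PXR-Luc reporter line, 5% charcoal-stripped FBS; 5 hr pre-incubation, compound (DMSO) 24 hr at 37 C/5% CO2; ONE-Glo 30 min RT; luminescence read-out.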

[14] = molecular target: Cytochrome P450 2D6 (Homo sapiens) (UniProt P10635); test: Cytochrome P450 Family 2 Subfamily D Member 6 (CYP2D6) small molecule antagonists: luciferase reporter qHTS assay (AID 1671196); also: nearly all actives have a fitted effect of over 50% in size; also: potency is read from the fitted curve at half-maximal effect
Method in brief: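 Luminogenic proluciferin substrate, CYP2D6 enzyme; 10 min RT preincubation with compound, NADPH regeneration system added, 1 h RT. Stop/detection reagent, 20 min RT, luminescence read (RLU). Signal proportional to CYP activity.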

[15] = molecular target: Cytochrome P450 2C9 (Homo sapiens) (UniProt P11712); test: Cytochrome P450 Family 2 Subfamily C Member 9 (CYP2C9) small molecule antagonists: luciferase reporter qHTS assay (AID 1671198); also: nearly all actives have a fitted effect of over 50% in size; also: potency is read from the fitted curve at half-maximal effect
Method in brief: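 Enzyme-substrate mix preincubated with compound 10 min at room temperature; reaction started with NADPH regeneration solution, 1 h 37C. Luminescent luciferin product read after 20 min detection reagent.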

[16] = molecular target: Nuclear receptor subfamily 1 group I member 2 (Rattus norvegicus) (UniProt Q9R1A7); test: Rat pregnane X receptor (rPXR) activation by small molecules, qHTS assay (AID 1346983); conditions: rPXR luciferase reporter cells, One-Glo luminescence, 24 h; max activation: active compounds read high; also: nearly all actives have a fitted effect of over 20% in size
Method in brief: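 Luminescent readout (One-Glo luciferase, 30 min room temperature) followed 24 hr compound treatment at 37 C of rPXR cells plated 2,000 per well and preincubated 5hr; qHTS format with compounds delivered in DMSO.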

[17] = molecular target: Cytochrome P450 2C19 (Homo sapiens) (UniProt P33261); test: Cytochrome P450 Family 2 Subfamily C Member 19 (CYP2C19) small molecule antagonists: luciferase reporter qHTS assay (AID 1671197); also: nearly all actives have a fitted effect of over 65% in size; also: potency is read from the fitted curve at half-maximal effect
Method in brief: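 Light output is proportional to CYP2C19 activity: proluciferin substrate is converted to luciferin, then detected by a luciferin detection reagent that also stops the 1 h, 37C NADPH-driven reaction. Ketoconazole serves as positive control.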

Sequence of Nuclear receptor subfamily 1 group I member 2 (Homo sapiens) (O75469 whole entry, looked up): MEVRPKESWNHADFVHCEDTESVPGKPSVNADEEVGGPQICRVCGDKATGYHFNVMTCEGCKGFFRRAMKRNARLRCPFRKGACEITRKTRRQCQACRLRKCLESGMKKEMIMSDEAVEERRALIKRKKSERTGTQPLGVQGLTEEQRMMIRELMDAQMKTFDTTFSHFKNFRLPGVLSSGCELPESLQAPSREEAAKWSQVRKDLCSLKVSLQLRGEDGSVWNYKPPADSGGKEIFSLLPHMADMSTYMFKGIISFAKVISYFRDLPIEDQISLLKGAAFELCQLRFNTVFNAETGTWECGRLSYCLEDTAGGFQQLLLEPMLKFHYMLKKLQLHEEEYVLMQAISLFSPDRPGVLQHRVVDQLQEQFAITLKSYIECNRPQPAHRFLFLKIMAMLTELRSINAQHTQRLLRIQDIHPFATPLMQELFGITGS
Sequence of Cytochrome P450 2C19 (Homo sapiens) (P33261 whole entry, looked up): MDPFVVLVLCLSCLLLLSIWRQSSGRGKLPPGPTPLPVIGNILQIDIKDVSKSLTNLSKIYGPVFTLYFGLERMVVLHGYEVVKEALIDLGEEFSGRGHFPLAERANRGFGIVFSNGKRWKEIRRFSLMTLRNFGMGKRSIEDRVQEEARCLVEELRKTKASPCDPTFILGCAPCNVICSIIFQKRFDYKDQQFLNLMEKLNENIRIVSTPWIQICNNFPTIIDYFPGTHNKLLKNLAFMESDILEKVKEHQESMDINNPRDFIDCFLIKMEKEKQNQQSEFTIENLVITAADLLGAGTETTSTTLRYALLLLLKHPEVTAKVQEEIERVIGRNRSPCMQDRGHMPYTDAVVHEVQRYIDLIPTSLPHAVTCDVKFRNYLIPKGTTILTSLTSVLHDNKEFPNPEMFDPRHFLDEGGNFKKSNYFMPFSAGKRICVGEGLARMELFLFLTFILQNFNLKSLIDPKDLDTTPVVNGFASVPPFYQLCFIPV
Sequence of Cytochrome P450 2D6 (Homo sapiens) (P10635 whole entry, looked up): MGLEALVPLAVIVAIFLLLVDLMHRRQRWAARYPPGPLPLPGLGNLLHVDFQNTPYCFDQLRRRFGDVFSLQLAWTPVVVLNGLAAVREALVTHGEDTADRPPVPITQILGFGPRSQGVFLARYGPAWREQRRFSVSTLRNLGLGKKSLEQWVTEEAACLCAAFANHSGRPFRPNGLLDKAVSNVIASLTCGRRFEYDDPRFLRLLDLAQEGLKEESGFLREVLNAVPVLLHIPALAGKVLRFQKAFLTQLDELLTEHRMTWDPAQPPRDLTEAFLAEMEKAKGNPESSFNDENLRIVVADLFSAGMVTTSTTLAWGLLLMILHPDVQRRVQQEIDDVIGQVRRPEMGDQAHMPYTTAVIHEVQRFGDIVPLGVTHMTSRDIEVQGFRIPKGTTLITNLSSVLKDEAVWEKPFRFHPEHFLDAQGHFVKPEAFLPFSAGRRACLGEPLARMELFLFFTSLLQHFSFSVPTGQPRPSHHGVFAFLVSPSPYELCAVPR
Sequence of Acetylcholinesterase (Homo sapiens) (P22303 whole entry, looked up): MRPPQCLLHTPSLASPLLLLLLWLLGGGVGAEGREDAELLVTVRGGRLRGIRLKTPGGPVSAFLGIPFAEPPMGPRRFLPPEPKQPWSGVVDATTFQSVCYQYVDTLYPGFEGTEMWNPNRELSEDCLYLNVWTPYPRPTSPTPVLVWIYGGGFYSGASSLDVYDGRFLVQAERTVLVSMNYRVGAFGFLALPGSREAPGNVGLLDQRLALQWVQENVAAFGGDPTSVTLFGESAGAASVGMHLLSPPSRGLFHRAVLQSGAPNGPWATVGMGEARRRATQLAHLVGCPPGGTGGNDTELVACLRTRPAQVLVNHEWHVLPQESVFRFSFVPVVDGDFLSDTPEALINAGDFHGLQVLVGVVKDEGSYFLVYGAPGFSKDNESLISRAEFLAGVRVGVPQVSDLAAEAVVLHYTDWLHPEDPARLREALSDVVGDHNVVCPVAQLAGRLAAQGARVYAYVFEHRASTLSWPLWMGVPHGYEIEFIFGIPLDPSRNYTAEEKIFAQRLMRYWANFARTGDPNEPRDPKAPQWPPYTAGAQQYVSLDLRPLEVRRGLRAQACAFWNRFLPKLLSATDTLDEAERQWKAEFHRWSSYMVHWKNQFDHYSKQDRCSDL
Sequence of Voltage-gated inwardly rectifying potassium channel KCNH2 (Homo sapiens) (Q12809 whole entry, looked up): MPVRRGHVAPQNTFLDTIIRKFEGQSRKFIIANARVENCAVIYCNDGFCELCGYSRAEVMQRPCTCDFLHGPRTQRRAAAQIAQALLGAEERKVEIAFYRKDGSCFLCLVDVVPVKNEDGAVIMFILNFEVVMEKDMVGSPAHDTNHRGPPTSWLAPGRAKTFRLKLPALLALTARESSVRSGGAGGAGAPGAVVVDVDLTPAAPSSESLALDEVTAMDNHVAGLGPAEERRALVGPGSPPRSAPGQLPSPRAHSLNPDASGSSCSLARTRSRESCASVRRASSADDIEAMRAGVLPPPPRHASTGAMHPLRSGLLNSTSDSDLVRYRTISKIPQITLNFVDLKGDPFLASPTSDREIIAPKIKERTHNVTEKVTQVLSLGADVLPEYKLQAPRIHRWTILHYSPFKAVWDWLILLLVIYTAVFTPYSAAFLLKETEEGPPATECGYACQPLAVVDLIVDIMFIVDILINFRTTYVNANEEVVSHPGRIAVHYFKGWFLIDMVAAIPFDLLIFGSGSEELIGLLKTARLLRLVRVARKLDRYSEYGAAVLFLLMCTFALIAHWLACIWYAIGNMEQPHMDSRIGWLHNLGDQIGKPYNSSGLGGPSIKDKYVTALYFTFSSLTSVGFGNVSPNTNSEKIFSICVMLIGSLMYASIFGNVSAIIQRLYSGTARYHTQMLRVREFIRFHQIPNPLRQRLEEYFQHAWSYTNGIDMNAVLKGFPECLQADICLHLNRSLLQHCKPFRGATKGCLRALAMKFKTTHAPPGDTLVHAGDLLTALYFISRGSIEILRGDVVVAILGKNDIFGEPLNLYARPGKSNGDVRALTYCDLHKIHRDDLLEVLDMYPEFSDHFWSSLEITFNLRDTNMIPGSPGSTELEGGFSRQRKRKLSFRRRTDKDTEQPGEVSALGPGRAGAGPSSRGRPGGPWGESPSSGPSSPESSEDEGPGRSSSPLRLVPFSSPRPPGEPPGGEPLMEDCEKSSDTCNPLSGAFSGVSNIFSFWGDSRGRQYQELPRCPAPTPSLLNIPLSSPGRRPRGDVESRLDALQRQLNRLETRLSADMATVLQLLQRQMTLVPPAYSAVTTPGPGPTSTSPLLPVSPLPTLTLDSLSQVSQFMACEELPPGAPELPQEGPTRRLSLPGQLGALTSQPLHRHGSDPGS
Sequence of Cytochrome P450 3A4 (Homo sapiens) (P08684 whole entry, looked up): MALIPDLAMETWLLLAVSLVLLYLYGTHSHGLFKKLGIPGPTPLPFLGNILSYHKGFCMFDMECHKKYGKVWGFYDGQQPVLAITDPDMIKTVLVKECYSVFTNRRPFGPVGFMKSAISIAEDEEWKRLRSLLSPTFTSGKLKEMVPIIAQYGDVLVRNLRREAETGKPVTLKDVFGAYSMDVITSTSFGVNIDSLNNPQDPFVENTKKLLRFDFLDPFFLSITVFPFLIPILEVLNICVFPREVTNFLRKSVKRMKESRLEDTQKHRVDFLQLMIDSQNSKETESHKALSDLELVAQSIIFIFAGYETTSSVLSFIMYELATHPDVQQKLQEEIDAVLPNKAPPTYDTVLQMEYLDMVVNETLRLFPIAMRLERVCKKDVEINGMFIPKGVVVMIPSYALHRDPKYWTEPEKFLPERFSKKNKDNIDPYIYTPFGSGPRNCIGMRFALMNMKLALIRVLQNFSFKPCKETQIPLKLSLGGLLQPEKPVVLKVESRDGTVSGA
Sequence of Cytochrome P450 1A2 (Homo sapiens) (P05177 whole entry, looked up): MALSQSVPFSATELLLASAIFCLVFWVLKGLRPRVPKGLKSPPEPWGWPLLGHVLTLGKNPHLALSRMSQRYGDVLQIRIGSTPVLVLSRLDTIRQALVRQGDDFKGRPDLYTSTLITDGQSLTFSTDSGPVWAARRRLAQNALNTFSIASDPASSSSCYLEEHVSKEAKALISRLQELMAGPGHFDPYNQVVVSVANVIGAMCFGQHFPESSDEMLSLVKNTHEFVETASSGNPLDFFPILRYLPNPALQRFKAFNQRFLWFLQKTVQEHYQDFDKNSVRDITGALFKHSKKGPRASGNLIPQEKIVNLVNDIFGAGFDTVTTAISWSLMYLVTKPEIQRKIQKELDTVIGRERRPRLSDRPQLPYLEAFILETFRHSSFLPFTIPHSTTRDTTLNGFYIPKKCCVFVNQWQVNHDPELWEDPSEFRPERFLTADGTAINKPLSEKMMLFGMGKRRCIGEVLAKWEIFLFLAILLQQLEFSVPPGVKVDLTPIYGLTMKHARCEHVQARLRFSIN
Sequence of Cytochrome P450 2C9 (Homo sapiens) (P11712 whole entry, looked up): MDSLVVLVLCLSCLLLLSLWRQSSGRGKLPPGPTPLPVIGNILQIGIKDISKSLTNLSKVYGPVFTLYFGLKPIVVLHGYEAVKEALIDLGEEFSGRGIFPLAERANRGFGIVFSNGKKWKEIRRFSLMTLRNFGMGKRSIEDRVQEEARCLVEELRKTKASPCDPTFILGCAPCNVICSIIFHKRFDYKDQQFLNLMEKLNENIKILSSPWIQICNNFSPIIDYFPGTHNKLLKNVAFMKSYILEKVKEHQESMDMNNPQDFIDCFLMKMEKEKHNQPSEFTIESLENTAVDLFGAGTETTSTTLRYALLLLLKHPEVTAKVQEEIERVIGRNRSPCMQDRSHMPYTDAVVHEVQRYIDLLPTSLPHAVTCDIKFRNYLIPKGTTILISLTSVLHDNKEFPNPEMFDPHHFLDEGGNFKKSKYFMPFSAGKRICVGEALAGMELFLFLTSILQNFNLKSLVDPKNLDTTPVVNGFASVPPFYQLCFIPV

SMILES	Potency [1]	Potency [2]	Potency [3]	Potency [4]	Potency [5]	Potency [6]	Potency [7]	Potency [8]	Potency [9]	Potency [10]	Potency [11]	Potency [12]	Potency [13]	Potency [14]	Potency [15]	max activation [16]	Potency [17]
O=C(Cl)c1ccccc1F	inactive	inactive	inactive	inactive	inactive	inactive	inactive	inactive	inactive	inactive	inactive	inactive	–	–	–	–	–
C=CCBr	inactive	inactive	inactive	inactive	inactive	inactive	inactive	–	inactive	–	inactive	inactive	inactive	33.6 µM (active)	inactive	–	–
CCCCC(CC)COC(=O)c1ccccc1C(=O)OCC(CC)CCCC (stereo unspecified)	inactive	inactive	inactive	inactive	inactive	inactive	–	inactive	inactive	33.6 µM (active)	inactive	–	6.86 µM (active)	–	9.47 µM (active)	–	–
C[C@]12C/C(=C/O)C(=O)C[C@@H]1CC[C@@H]1[C@@H]2CC[C@@]2(C)[C@H]1CC[C@]2(C)O	inactive	inactive	43.7 µM (active)	inactive	inactive	inactive	inactive	inactive	inactive	inactive	inactive	–	–	–	35.9 µM (active) and 27.5 µM (active)	1.42%	inactive
N#CC(C#N)=NNc1cccc(Cl)c1	3.86 µM (active)	inactive	3.86 µM (active)	inactive	24.3 µM (active)	inactive	inactive	–	inactive	–	–	11.2 µM (active)	–	63.3 µM (active)	8.94 µM (active)	–	–
Cc1cc2c3c(c1)C(c1ccccc1)=N[C@@H](NC(=O)c1ccncc1)C(=O)N3CC2	inactive	inactive	inactive	inactive	inactive	inactive	inactive	–	inactive	–	–	1.12 µM (active)	–	39.9 µM (active)	31.7 µM (active)	–	–
O=C(O)CCCCCCNC1c2ccccc2CCc2ccccc21	inactive	inactive	inactive	inactive	inactive	inactive	inactive	inactive	inactive	inactive	inactive	inactive	inactive	–	inactive	–	–
CSSC	inactive	24.6 µM (active)	inactive	inactive	inactive	inactive	–	inactive	inactive	–	inactive	inactive	–	inactive	–	–	80.6 µM (active)
O=S1(=O)OCC2C(CO1)C1(Cl)C(Cl)=C(Cl)C2(Cl)C1(Cl)Cl (stereo unspecified)	inactive	inactive	48.6 µM (active)	inactive	inactive	inactive	–	–	inactive	31.7 µM (active)	17.4 µM (active)	0.224 µM (active)	21.7 µM (active)	inactive	15.9 µM (active)	–	–
COc1cnc(OC)n2nc(NS(=O)(=O)c3c(OCC(F)F)cccc3C(F)(F)F)nc12	inactive	inactive	inactive	inactive	inactive	inactive	inactive	–	inactive	–	inactive	–	inactive	inactive	–	–	–
Cc1c([N+](=O)[O-])cc2c(c1[N+](=O)[O-])C(C)(C)CC2(C)C	inactive	inactive	inactive	inactive	inactive	inactive	–	inactive	inactive	8.94 µM (active)	–	inactive	–	inactive	–	–	inactive
CO/N=C(/C1=NOCCO1)c1ccccc1Oc1ncnc(Oc2ccccc2Cl)c1F	9.68 µM (active)	inactive	1.72 µM (active)	inactive	30.6 µM (active)	inactive	inactive	–	inactive	25.2 µM (active)	inactive	–	27.3 µM (active)	–	11.2 µM (active)	–	7.96 µM (active)
CN(C)c1ccc(N)cc1	42.2 µM (active)	inactive	42.2 µM (active)	inactive	47.4 µM (active)	12.3 µM (active)	–	11 µM (active)	inactive	12.3 µM (active)	–	19.5 µM (active)	8.42 µM (active)	24.6 µM (active)	31 µM (active)	–	–
CCCCON=O	inactive	inactive	inactive	inactive	inactive	inactive	inactive	inactive	inactive	inactive	inactive	inactive	–	inactive	–	–	–
CC1CCCC1	inactive	inactive	inactive	inactive	inactive	inactive	–	inactive	inactive	–	inactive	27.8 µM (active)	–	inactive	8.8 µM (active)	–	17.6 µM (active)
CN=C=O	inactive	inactive	inactive	inactive	inactive	inactive	inactive	inactive	inactive	–	inactive	inactive	–	57.2 µM (active)	–	–	inactive
CC(C)C(Nc1ccc(C(F)(F)F)cc1Cl)C(=O)OC(C#N)c1cccc(Oc2ccccc2)c1 (stereo unspecified)	inactive	inactive	inactive	inactive	inactive	inactive	inactive	inactive	inactive	–	inactive	–	–	–	6.38 µM (active)	–	9.01 µM (active)
Cc1cnc2c(C(=O)O)c(Cl)ccc2c1	inactive	inactive	inactive	inactive	inactive	inactive	inactive	inactive	inactive	–	inactive	inactive	–	inactive	inactive	–	inactive
